In ChEMBL document CHEMBL3433997, “St. Jude Leishmania screening dataset” (2016):

What follows are compounds tested against Glucose transporter (Leishmania mexicana) (UniProt O61059) (assay: ST_JUDE_LEISH: Cytotoxicity at 2uM final concentration against transgenic Leishmania Mexicana promastigotes LmGT2 that are glucose transport deficient and complemented with the L. Mexicana glucose transporter 2. Activity is measured by DNA content using SYBR green in vitro).
Type: functional

Structure (SMILES) | inhibition
c1ccc2c(c1)CN(Cc1ccsc1)CC1(CCN(Cc3c[nH]c4cnccc34)CC1)O2 | 6.86%
O=C(NCc1cccc(F)c1)Nc1ccc(-c2ccc(-c3nc4cc(C(F)(F)F)ccc4[nH]3)cc2)cc1 | 1.77%
CN(C)CCN(C)Cc1cccc(-c2ccc3c(Nc4cc(O)c(Cl)cc4F)ccnc3c2)c1 | -2.95%
COc1cc(CCNC(=N)/C=C/c2ccc(Cl)cc2)ccc1Cl | -0.39%
CN1CCN(c2ccc3nccc(CCN4CCC(NCc5ccc6c(n5)NC(=O)CO6)CC4)c3n2)CC1 | -0.12%
CC(=O)Nc1ccc(OCCCCCOc2ccc(NC(C)=O)cc2Cl)c(Cl)c1 | 1.13%
CN(C)CCCNc1ncnc2c1[nH]c1ccc(Br)cc12 | 1.04%
CCCOC(=O)c1ccc(OCCCON2C(=N)N=C(N)NC2(C)C)cc1 | 5.01%
COc1cccc(CNC[C@@H](O)[C@H](Cc2ccccc2)NC(=O)c2cc(C(C)C)cc(N3CCCC3=O)c2)c1 | -1.21%
CCn1ccc2c(N3CCCS3(=O)=O)cc(C(=O)N[C@@H](Cc3ccccc3)[C@H](O)CNC3CCCCC3)cc21 | 5.33%
Cc1cccc2nc(-c3cccc(-c4cccc(CN5CCC(CO)CC5)c4)c3)[nH]c12 | 8.87%
O=C(c1cccc(-c2noc(C(F)(F)F)n2)c1)N1CCN(c2nsc3ccccc23)CC1 | -1.66%
CC(=O)Oc1c(Br)c(C)nc(C)c1-c1ccc(Oc2ccc(OC(F)(F)F)cc2)cc1 | 0.37%
O=C(N[C@@H](Cc1ccccc1)C(=O)NC1CCCc2ccccc21)c1ccc(O)c(-c2cccc(C(F)(F)F)c2)c1 (stereo not given in full) | -1.61%
CN1CCN(Cc2ccc(-c3cccc(-c4nc5ccccc5[nH]4)c3)cc2)CC1 | -2.4%
CCNc1cc(C(=O)N[C@@H](Cc2ccccc2)[C@H](O)CNCc2cccc(-n3ccnc3)c2)cc(N2CCCC2=O)c1 | 1.12%
Cc1cccc(C)c1OC(=O)CSc1nnc(-c2ccccc2O)o1 | 1.28%
COc1ccc2nccc([C@@H](O)CN3CCC(NCc4cc5ccc(C#N)cc5[nH]4)CC3)c2c1 | 9.02%
CCCCNC(=N)Nc1ccc(OCCCOc2ccc(NC(=N)NCCCC)cc2)cc1 | 0.01%
CCCCCCCN1CC[C@@H](C[C@H](N)Cc2ccnc3ccc(OC)cc23)[C@@H](CC)C1 | 0.03%

Structure (SMILES) | inhibition
O=C(Cc1c[nH]cn1)Nc1cccc(-c2cccc(-c3nc4cc(F)ccc4[nH]3)c2)c1 | -2.58%
O=[N+]([O-])c1cccc(C(Nc2ccccn2)c2ccc3cccnc3c2O)c1 (stereo not given) | 4.17%
CN1CCCN(c2ccnc3cc4c(cc23)N(C(=O)c2ccc(Cl)cc2)CC4)CC1 | 16.1%
CC(C)(C)c1cc(C(=O)N2CCN(c3nccnc3C#N)CC2)n(Cc2ccccc2)n1 | 1.02%
CC(C)NCC(O)Cn1c2ccc(Br)cc2c2cc(Br)ccc21 (stereo not given) | 0.36%
Cc1ccccc1N1CCN(c2ccc(C(=O)Nc3ccccc3)cc2)CC1 | 1.33%
Cc1cc(NCCC(=O)NCCOc2ccccc2)nc(NCCc2ccc(F)cc2)n1 | -2.75%
Cc1cc(Br)cnc1CCCCNc1cc(=O)c2ccccc2[nH]1 | 4.81%
CC(=O)Oc1cc(C)ccc1C1CCN(CCCCNC(=O)c2ccc(-c3ccc(C(F)(F)F)cc3)cc2)CC1 | 1.11%
FC(F)(F)c1ccc(COc2cc(Cl)ccc2Cn2ccnc2)cc1 | 7.28%
CS(=O)(=O)NCCCNCc1ccc(-c2ccc(-c3nc4cc(F)ccc4[nH]3)cc2)cc1 | 4.63%
CC(C)CCNC(=N)Nc1ccc(OCCCOc2ccc(NC(=N)NCCC(C)C)cc2)cc1 | -0.91%
Cc1ccc(C(O)CNc2ccnc(Nc3cccc(-c4csc(C)n4)c3)n2)cc1 (stereo not given) | -1.54%
CC(=O)Oc1c(Cl)c(C)nc(C)c1-c1ccc(Oc2ccc(OC(F)(F)F)cc2)cc1 | 2.42%
N#Cc1cccc(C(=O)NC2CCN(CCCCCNC(=O)/C=C/c3ccc(Cl)c(Cl)c3)CC2)c1 | 7.61%
COc1cc(C)c(C(O)CNC(C)CCc2ccccc2)cc1C (stereo not given) | -0.47%
CC(C)Cc1ccc(N2CCN(CCCCNC(=O)c3ccc(NC(=O)c4ccc(Cl)c(Cl)c4)cc3)CC2)cc1 | 0.21%
O=C(NC1CCCCC1)N(CCCn1ccnc1)Cc1csc(-c2ccc(CNCc3ccccc3)cc2)n1 | 1.34%
CC[C@H]1CN(CCCC(=O)c2ccccc2)CC[C@H]1CCCc1ccnc2ccc(OC(=O)c3ccccc3)cc12 | 2.72%
COc1ccc2c(CCNc3nc(SC)ncc3C(=O)NCCc3ccc(F)cc3)c[nH]c2c1 | 1.11%
